This experiment has as its system Sam68 (KHDRBS1). The experiment in a line: compounds binding KHDRBS1 protein – biochemical, small-molecule microarray, 635 nm fluorescence, primary screen (AID 1125).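 Note: score merges 667 nm channel intensity with signal to noise over triplicate slides.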 Conditions: higher = more signal.
Compound `CC[C@H]1C2=C3C(CC[C@H]4C(OCc5ccc(F)cc5C(F)(F)F)OC[C@](C)([C@@H]34)N(C(=O)OC(C)(C)C)C2)C(COC)C1COC` (some centres not stated) had a composite z-score of 0.0783.

For the compound `CC(C)N1C(=O)C[C@@](C(=O)NCCCN(C)C)(c2ccc([N+](=O)[O-])cc2)[C@H]1c1ccc(CO)cc1`, the composite z-score is -0.579.

For the compound `NC(=O)NCC#Cc1ccc2c(c1)[C@]1(C(=O)N2)[C@H](C(=O)NC[C@H](O)c2ccccc2)[C@H]2C(=O)O[C@H](c3ccccc3)[C@H](c3ccccc3)N2[C@@H]1c1ccc(OCCO)cc1`, the composite z-score stood at 1.01.

Consider `Cc1ccccc1C(O)C1C=CC2C(=O)N(C)C(=O)C2N1N(c1ccccc1)c1ccccc1` (configuration not stated), for which the composite z-score is -1.29.

Take `C=CCC(OC(C)=O)[C@@H]1[C@@H](N(Cc2cc3ccccc3o2)C(=O)c2ccc(C)cc2)c2cc(OCCCO)ccc2N1C(=O)Cc1ccc(OC)cc1` (some centres not stated): the composite z-score was 0.0262.

Take `COC(=O)C1=CC(CCCO)=CC(C2CC2)N(C)C=C1C(=O)OC` (configuration not stated): the composite z-score is 0.0065.

`COc1cc2c(cc1OC)CN(C(=O)[C@@H]1[C@H]3C(=O)O[C@H](c4ccccc4)[C@H](c4ccccc4)N3[C@H](c3ccc(OCCO)cc3)[C@@]13C(=O)Nc1ccc(C#CC4(O)CCCCCC4)cc13)CC2` displayed a composite z-score of 1.32.

In turn, `COc1cc(OC)c(C(O)C2C=CC3C(=O)N(c4ccccc4)C(=O)C3N2Nc2ccccc2)cc1Br` (configuration not stated) returned a composite z-score of 1.19.

In turn, `COc1ccc([Si](C)(C)[C@@H]2[C@@H](CC(=O)N(CCO)Cc3ccccc3)O[C@]3(C(=O)N(Cc4cccc(N5C(=O)c6cccc7cccc5c67)c4)c4ccccc43)[C@H]2C)cc1` displayed a composite z-score of 0.0019.

As to `COC(=O)c1c2oc(c1C(=O)OC)C(=O)N(C)Cc1cn(nn1)C[C@H](Cc1ccccc1)NC(=O)N[C@H](CO)CC2`, the composite z-score is -0.947.

On to `O=C(CS)NCCCCCCNC(=O)[C@H]1C[C@H]2C(=O)N[C@@H](Cc3ccccc3)C(=O)N2[C@H]1c1ccc(O)cc1`, for which the composite z-score came out at 1.18.

`O=C1C2C=CC(C(O)c3ccccc3)N(Nc3ccccc3F)C2C(=O)N1c1ccccc1` (configuration not stated) gave a composite z-score of 0.246.

On to `CC(C)(C)N1CC=CC23O[C@@H]4C=CCOC(=O)[C@@H]4[C@H]2C(=O)N(CCCCCCO)[C@@H]3C1=O` (some centres not stated), for which the composite z-score was -0.551.

In the case of `CCCCO[C@H]1C[C@H]2C(I)=C[C@@H]1C(=O)[C@]21CO1`, the composite z-score is -0.414.

`C=CCOC(=O)[C@H]1[C@@H]2C(=O)O[C@@H](c3ccccc3)[C@@H](c3ccccc3)N2[C@@H](c2ccc(OCCOC(=O)[C@@H]3C[C@@H]4C(=O)N5CCC[C@H]5C(=O)N4[C@@H]3c3ccc(O)cc3)cc2)[C@]12C(=O)Nc1ccc(I)cc12` came in with a composite z-score of 0.27.

`C=CCOC(=O)[C@H]1[C@@H]2C(=O)O[C@@H](c3ccccc3)[C@@H](c3ccccc3)N2[C@@H](c2ccc(OCCOC(=O)[C@H]3C[C@H]4C(=O)N[C@@H](CCCCNC(C)=O)C(=O)N4[C@H]3c3ccc(O)cc3)cc2)[C@]12C(=O)Nc1ccccc12` returned a composite z-score of 1.3.

With `CCOc1cc(C(O)C2C=CC3C(=O)N(C)C(=O)C3N2Nc2ccccc2)ccc1O` (configuration not stated), the composite z-score was 1.22.

The compound `C#CCN([C@@H](Cc1ccc(O)cc1)C(=O)OC)[C@@H](/C=C/C1CC1)[C@H](O)Cc1ccccc1` came in with a composite z-score of -0.0361.

Compound `O=c1n(-c2ccccc2)c(=O)n2n1CC(COc1ccccc1)=C([C@H](O)CCc1ccccc1)[C@@H]2CO` gave a composite z-score of -0.0362.

Turning to `CC(=O)NCCCC[C@@H]1NC(=O)[C@H]2C[C@@H](C(=O)NCCCC[N+](C)(C)C)[C@@H](c3cccc(OCCO)c3)N2C1=O`, the composite z-score turned out to be 0.719.

Regarding `CN1C(=O)C2C=CC(C(O)c3ccccn3)N(N(c3ccccc3)c3ccccc3)C2C1=O` (configuration not stated), the composite z-score was -0.349.

Compound `C[N+](C)(C)CCCCCCNC(=O)[C@H]1C[C@H]2C(=O)NCC(=O)N2[C@H]1c1ccc(O)cc1` returned a composite z-score of 1.12.

Turning to `CCCC[C@@H]1C[C@H]1[C@@H](NC(=O)c1cccs1)c1ccc(C(F)(F)F)cc1`, the composite z-score is -0.154.

`COc1ccc(CCN2C(=O)[C@@]3(Cc4ccccc42)c2ccccc2C(=O)N(Cc2ccccc2OC)[C@H]3c2ccc(CO)cc2)cc1` displayed a composite z-score of -0.232.

`C[C@@H]1NC(=O)[C@@]23C(=O)N[C@@H](Cc4ccccc4)C2[C@H](C)[C@@]2(C)O[C@H]2C3/C=C/C/C=C\CNC(=O)[C@@H]2CCCN2C1=O` (some centres not stated) gave a composite z-score of -1.

With `C=C(/C(=C/C[C@H](OC(C)=O)c1cccc(OCCO)c1)c1cnc2ccccc2c1)C(C)C`, the composite z-score was 0.615.

In turn, `[N-]=[N+]=NCc1ccccc1[C@H]1OC(c2ccc(OCCCO)cc2)=N[C@@]1(CCS(=O)(=O)c1ccccc1)C(=O)NCC(O)CO` (some centres not stated) yielded a composite z-score of 1.06.

Source of the values: PubChem BioAssay.
